The results in this text go back to PubChem BioAssay (EPA / NIEHS).

Structures are written as SMILES. Inconclusive results are not listed. Calls of active or inactive are those of the source. Rule for the calls: active = hit-call score of the fitted dose curve at least 0.9, where 1 is the maximum; inconclusive = response in the unintended direction; inactive = score below 0.9.

human Adenosine A1 Receptor (AdoRA1), ADORA1 (gene 134), sequence (P30542 whole entry, looked up): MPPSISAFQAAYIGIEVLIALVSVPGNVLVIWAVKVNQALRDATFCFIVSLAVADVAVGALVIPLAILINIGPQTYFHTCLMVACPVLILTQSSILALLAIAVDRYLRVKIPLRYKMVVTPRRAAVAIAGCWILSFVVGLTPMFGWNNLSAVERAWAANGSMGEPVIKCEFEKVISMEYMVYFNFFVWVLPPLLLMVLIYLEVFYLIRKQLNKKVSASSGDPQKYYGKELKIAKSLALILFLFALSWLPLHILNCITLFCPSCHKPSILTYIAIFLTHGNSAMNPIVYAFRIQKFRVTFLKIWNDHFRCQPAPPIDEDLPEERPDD

The target of this assay is human Adenosine A1 Receptor (AdoRA1), ADORA1 (gene 134) (UniProt P30542). The assay is described as follows: NVS_GPCR_hAdoRA1: NovaScreen (NVS) G Protein-Coupled Receptor Assay for human Adenosine A1 Receptor (AdoRA1) (AID 2283254). Here is the method:
NVS_GPCR_hAdoRA1 is a biochemical, single-readout assay that uses extracted gene-proteins from Human cortical membranes in a tissue-based cell-free assay. Measurements were taken 1 hour after chemical dosing in a 96-well plate.NVS_GPCR_hAdoRA1 is one of one assay component(s) measured or calculated from the NVS_GPCR_hAdoRA1 assay. It is designed to make measurements of radioligand binding, a form of binding reporter, as detected with scintillation counting signals by Filter-based radiodetection technology.Data from the assay component NVS_GPCR_hAdoRA1 was analyzed into 1 assay endpoint. This assay endpoint, NVS_GPCR_hAdoRA1, was analyzed in the positive analysis fitting direction relative to DMSO as the negative control and baseline of activity. Using a type of binding reporter, loss-of-signal activity can be used to understand changes in the binding as they relate to the gene ADORA1. Furthermore, this assay endpoint can be referred to as a primary readout, because the performed assay has only produced 1 assay endpoint. To generalize the intended target to other relatable targets, this assay endpoint is annotated to the gpcr intended target family, where the subfamily is rhodopsin-like receptor.
Binding assays used specific radioligands (tritiated, iodinated) with non-radioactive competitive displacement ligands in agonist or antagonist protocols (as indicated) and various reference compounds and inhibitors to titrate specific binding to receptors and transporters. Most enzyme assays (CYPs, kinases, phosphatases, proteases, HDACs) used recombinant protein and specific substrates (fluorescence mostly, some colorimetric and radioactive) and inhibitors, followed by a biochemical separation of substrate and product. All assays for the biochemical HTS were initially run in duplicate at a single concentration (10 uM for CYP450 assays and 25 uM for all others). […] Each assay was run with positive and negative controls, and concurrent controls on every plate. The follow-up (secondary) screen tested active chemical-pairs in concentration series, as well as a few additional assays not tested in the primary screen, some selected negative inactives, and several cases re-run in the concentration series for confirmatory purposes.
With `CCN(CC)CCNc1ccc(CNC=O)c2sc3ccc(OC)cc3c(=O)c12`, the AC50 (commonly the midpoint of the concentration-response curve, whichever way the signal moves) was 3.34 µM (active). In the case of `CCCCCCCC(=O)O`, the call was inactive.

In the case of `CCC(=C(c1ccc(O)cc1)c1ccc(OCCN(C)C)cc1)c1ccccc1`, the AC50 is 2.12 µM (active). On to `Cc1oc(-c2ccccc2)nc1CCOc1ccc(C[C@H](Nc2ccccc2C(=O)c2ccccc2)C(=O)O)cc1`, for which the AC50 is 25 µM (active). For `O=C(OCCOCCOC(=O)c1ccccc1)c1ccccc1`, the AC50 was 5.62 µM (active). In the case of `CCCCCCCCCCCCc1ccccc1S(=O)(=O)O`, the AC50 is 18.1 µM (active).

As to `O=C(O)Cc1cc(I)c(Oc2cc(I)c(O)c(I)c2)c(I)c1`, the result was inactive. With `CC[C@H](c1ccc(O)cc1)[C@@H](CC)c1ccc(O)cc1`, the AC50 was 8.65 µM (active). As for `NC(=O)N1C(=O)C(C(=O)c2cc(Cl)cs2)c2cc(F)c(Cl)cc21` (configuration not stated), the AC50 was 8.46 µM (active). `CCCOc1sc(C(=O)N2CCC(c3cc(CN)ccc3F)CC2)c(C)c1Br`: the AC50 is 17.2 µM (active). Consider `CCCOC(=O)c1ccc(O)cc1`, for which the AC50 is 11.8 µM (active).

In the case of `CC#C[C@]1(O)CC[C@H]2[C@@H]3CCC4=CC(=O)CCC4=C3[C@@H](c3ccc(N(C)C)cc3)C[C@@]21C`, the outcome was inactive.
